This note sets out measurements from the supplement of paper PMC4962491.

± gives the standard deviation of the averaged measurements.

This experiment deals with FaDu. Briefly: mitochondrial oxygen consumption rate normalised to cell number, Z score vs plate DMSO wells; higher = higher oxygen consumption (negative = OCR reduction). As to conditions: treatment time 24 h, assay medium: 5 mM glucose, 5 mM pyruvate, 4 mM glutamine. How it is done:
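Secondary screen: FaDu cells were incubated 24 h with the top 130 primary hits at 0.08, 0.4, 2 or 10 uM. Mitochondrial-specific OCR (basal minus antimycin A) was measured on a Seahorse XF96 in medium with 5 mM glucose, 5 mM pyruvate and 4 mM glutamine and normalised to Hoechst cell number. OCR score = (OCR - mean of plate DMSO wells) / SD of plate DMSO wells. Three repeats.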
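Note: compound exposure in DMEM (4 mM L-glutamine, 5 mM glucose), antimycin A injected at 2 µM after the basal reading and its residual OCR subtracted from basal.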

Consider `O=C1C(O)=C([C@H]2CC[C@H](c3ccc(Cl)cc3)CC2)C(=O)c2ccccc21`, for which the “mitochondrial oxygen consumption rate normalised” value was -0.607 ± 2.4 (0.08 µM), 1.63 ± 1.6 (0.4 µM), -0.111 ± 2.5 (2 µM) and -3.55 ± 2.2 (10 µM).
With `Cc1cc(N)c2ccccc2[n+]1CCCCCCCCCC[n+]1c(C)cc(N)c2ccccc21`, the “mitochondrial oxygen consumption rate normalised” value by setting is: (0.08 µM) 0.324 ± 0.65; (0.4 µM) 0.622 ± 0.8; (2 µM) -4.67 ± 2.1; (10 µM) -7.52 ± 1.4.
With `C[n+]1cc2c3c(ccc2c2ccc4cc5c(cc4c21)OCO5)OCO3`, the “mitochondrial oxygen consumption rate normalised” value reads like this: (0.08 µM) 0.385 ± 0.96; (0.4 µM) 0.59 ± 0.68; (2 µM) -0.66 ± 2.1; (10 µM) -3.47 ± 3.3.
For `CCN(CC)CCCC(C)Nc1c2ccc(Cl)cc2nc2ccc(OC)cc12` (configuration not stated), the “mitochondrial oxygen consumption rate normalised” value is -0.58 ± 1.2 (0.08 µM), 0.524 ± 1.1 (0.4 µM) and -2.47 ± 1.1 (2 µM).
For `N=C(NCCCCCCNC(=N)NC(=N)Nc1ccc(Cl)cc1)NC(=N)Nc1ccc(Cl)cc1`, the “mitochondrial oxygen consumption rate normalised” value was 0.00962 ± 0.9 (0.08 µM), 1.64 ± 0.46 (0.4 µM), -0.184 ± 0.7 (2 µM) and -7.98 ± 0.44 (10 µM).
Turning to `C=CC1=C(C)c2cc3[nH]c(cc4nc(cc5[nH]c(cc1n2)c(C)c5CCC(=O)O)C(CCC(=O)O)=C4C)c(C)c3C=C`, the “mitochondrial oxygen consumption rate normalised” value (0.08 µM) is 0.0776 ± 2.3, the “mitochondrial oxygen consumption rate normalised” value (0.4 µM) was determined as 1.29 ± 2, the “mitochondrial oxygen consumption rate normalised” value (2 µM) was found to be 0.447 ± 0.95 and the “mitochondrial oxygen consumption rate normalised” value (10 µM) was -1.43 ± 1.3.
For `C=CCOC(Cn1ccnc1)c1ccc(Cl)cc1Cl` (configuration not stated), in that order: -0.655 ± 2.4, 0.416 ± 2.9, -0.3 ± 1.2 and -0.245 ± 0.57.
As to `N[C@@H](Cc1ccc(O)c(O)c1)C(=O)O`, the “mitochondrial oxygen consumption rate normalised” value runs as follows: (0.08 µM) 0.0621 ± 1.8; (0.4 µM) 0.345 ± 0.69; (2 µM) 1.31 ± 0.9; (10 µM) 0.522 ± 2.
`CCCCCCCCCCCCCCCC[N+](C)(C)C`: the “mitochondrial oxygen consumption rate normalised” value is 0.46 ± 0.86 (0.08 µM), -0.326 ± 1 (0.4 µM) and -10.1 ± 0.48 (2 µM).
Regarding `c1ccc2c(c1)CCCC2C1=NCCN1` (configuration not stated), the “mitochondrial oxygen consumption rate normalised” value (0.08 µM) is -1.42 ± 2.7, the “mitochondrial oxygen consumption rate normalised” value (0.4 µM) was -0.536 ± 1.1, the “mitochondrial oxygen consumption rate normalised” value (2 µM) was -0.793 ± 1 and the “mitochondrial oxygen consumption rate normalised” value (10 µM) was -0.259 ± 1.
`C=C1CC[C@H](O)C/C1=C/C=C1\CCC[C@]2(C)[C@@H]([C@H](C)/C=C/[C@H](C)C(C)C)CC[C@@H]12`: the “mitochondrial oxygen consumption rate normalised” value reads like this: (0.08 µM) -1.49 ± 2.4; (0.4 µM) -0.211 ± 0.41; (2 µM) -1.83 ± 1.7; (10 µM) -2.44 ± 1.9.
